# The supplement of paper PMC8728848
# Shown is part of a subset that was picked to be rich in the strongest signals.
# What was measured:
# Test in all cases: glycan array binding signal (z-score within array); higher = stronger binding
# Conditions in all cases: glycan notation: IUPAC condensed, linker removed
# [1] = target: Fuc(a1-2)Gal(b1-3)GlcNAc(b1-3)GalNAc
# In short: (§1)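 Negative Z-scores can be read as non-binding. The Z-score is calculated within each array and then averaged across arrays of one protein sequence at different concentrations or buffers and across linkers. Arrays, 3228 in all, were curated from the Consortium for Functional Glycomics database and kept only where the protein sequence was available.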
# [2] = target: Fuc(a1-2)Gal(b1-4)[Fuc(a1-3)]GlcNAc(b1-2)[Fuc(a1-2)Gal(b1-4)[Fuc(a1-3)]GlcNAc(b1-4)]Man(a1-3)[Fuc(a1-2)Gal(b1-4)[Fuc(a1-3)]GlcNAc(b1-2)Man(a1-6)]Man(b1-4)GlcNAc(b1-4)GlcNAc
# In short: as §1
# [3] = target: Fuc(a1-2)Gal6S(b1-3)GlcNAc6S
# In short: as §1
# [4] = target: Fuc(a1-2)[Gal(a1-3)]Gal(b1-4)GlcNAc
# In short: as §1
# [5] = target: Fuc(a1-3)[Gal(b1-4)]GlcNAc(b1-2)Man(a1-3)[Fuc(a1-3)[Gal(b1-4)]GlcNAc(b1-2)Man(a1-6)]Man(b1-4)GlcNAc(b1-4)GlcNAc
# In short: as §1
# [6] = target: Fuc(a1-3)[Gal(b1-4)]GlcNAc(b1-4)Gal(b1-4)[Fuc(a1-3)]GlcNAc
# In short: as §1
# [7] = target: Fuc(a1-3)[GalNAc3S(b1-4)]GlcNAc
# In short: as §1
# Fuc(a1-4)GlcNAc = target: Fuc(a1-4)GlcNAc
# In short: as §1
# [8] = target: Gal(a1-3)Gal(b1-3)GlcNAc(b1-6)GalNAc
# In short: as §1
# [9] = target: Gal(a1-4)Gal(b1-4)GlcNAc(b1-2)Man(a1-3)[Gal(a1-4)Gal(b1-4)GlcNAc(b1-2)Man(a1-6)]Man(b1-4)GlcNAc(b1-4)GlcNAc
# In short: as §1
# [10] = target: Gal(b1-3)Gal(b1-4)GlcNAc(b1-2)Man(a1-3)[Gal(b1-3)Gal(b1-4)GlcNAc(b1-2)Man(a1-6)]Man(b1-4)GlcNAc(b1-4)GlcNAc
# In short: as §1
# [11] = target: Gal(b1-3)GalNAc(b1-4)[Neu5Ac(a2-3)]Gal(b1-4)Glc
# In short: as §1
# [12] = target: Gal(b1-3)GlcNAc(b1-2)Man(a1-3)[GlcNAc(b1-4)][Gal(b1-3)GlcNAc(b1-2)Man(a1-6)]Man(b1-4)GlcNAc(b1-4)GlcNAc
# In short: as §1
# [13] = target: Gal(b1-3)[Fuc(a1-4)]GlcNAc
# In short: as §1
# [14] = target: Gal(b1-3)[Fuc(a1-4)]GlcNAc(b1-3)Gal(b1-4)GlcNAc
# In short: as §1
# [15] = target: Gal(b1-3)[Fuc(a1-4)]GlcNAc(b1-3)Gal(b1-4)[Fuc(a1-3)]GlcNAc
# In short: as §1
# [16] = target: Gal(b1-3)[Neu5Ac(a2-6)]GlcNAc(b1-6)Gal(b1-4)Glc
# In short: as §1
# [17] = target: Gal(b1-4)GlcNAc(b1-2)Man(a1-3)[Gal(b1-4)GlcNAc(b1-2)][GlcNAc(b1-4)]Man(b1-4)GlcNAc(b1-4)GlcNAc
# In short: as §1
# [18] = target: Gal(b1-4)GlcNAc(b1-2)[Gal(b1-4)GlcNAc(b1-4)]Man(a1-3)[Gal(b1-4)GlcNAc(b1-2)Man(a1-6)]Man(b1-4)GlcNAc(b1-4)GlcNAc
# In short: as §1
# [19] = target: Gal(b1-4)GlcNAc(b1-2)[Gal(b1-4)GlcNAc(b1-6)]Man(a1-6)[GlcNAc(b1-4)][Gal(b1-4)GlcNAc(b1-2)Man(a1-3)]Man(b1-4)GlcNAc(b1-4)GlcNAc
# In short: as §1
# [20] = target: Gal(b1-4)GlcNAc(b1-6)Gal(b1-4)GlcNAc
# In short: as §1
# [21] = target: Gal(b1-4)GlcNAc(b1-6)[Gal(b1-3)]GalNAc
# In short: as §1
# Gal(b1-4)GlcNAc6P = target: Gal(b1-4)GlcNAc6P
# In short: as §1
# Gal6S(b1-4)Glc6S = target: Gal6S(b1-4)Glc6S
# In short: as §1
# GlcA(b1-3)Gal = target: GlcA(b1-3)Gal
# In short: as §1
# [22] = target: GlcNAc(b1-2)Man(a1-3)[GlcNAc(b1-4)][GlcNAc(b1-2)Man(a1-6)]Man(b1-4)GlcNAc(b1-4)GlcNAc
# In short: as §1
# [23] = target: GlcNAc(b1-2)[GlcNAc(b1-6)]Man(a1-6)[GlcNAc(b1-2)Man(a1-3)][GlcNAc(b1-4)]Man(b1-4)GlcNAc(b1-4)GlcNAc
# In short: as §1
# [24] = target: GlcNAc(b1-3)[GlcNAc(b1-4)][GlcNAc(b1-6)]GlcNAc
# In short: as §1
# GlcNAc3Prop(b1-4)GlcNAc = target: GlcNAc3Prop(b1-4)GlcNAc
# In short: as §1
# Man(a1-2)Man(a1-3)Man = target: Man(a1-2)Man(a1-3)Man
# In short: as §1
# [25] = target: Man(a1-2)Man(a1-3)[Man(a1-2)Man(a1-6)]Man
# In short: as §1
# [26] = target: Man(a1-2)Man(a1-3)[Man(a1-6)]Man(a1-6)[Man(a1-2)Man(a1-3)]Man(b1-4)GlcNAc(b1-4)GlcNAc
# In short: as §1
# [27] = target: Neu5Ac(a2-3)Gal(b1-4)GlcNAc(b1-2)Man
# In short: as §1
# [28] = target: Neu5Ac(a2-3)Gal(b1-4)GlcNAc(b1-3)[Neu5Ac(a2-3)Gal(b1-4)GlcNAc(b1-6)]GalNAc
# In short: as §1
# [29] = target: Neu5Ac(a2-6)Gal(b1-4)GlcNAc(b1-2)Man(a1-3)Man(b1-4)GlcNAc(b1-4)GlcNAc
# In short: as §1
# [30] = target: Neu5Ac(a2-6)Gal(b1-4)GlcNAc(b1-2)Man(a1-3)[GlcNAc(b1-2)Man(a1-6)]Man(b1-4)GlcNAc(b1-4)GlcNAc
# In short: as §1
# [31] = target: Neu5Ac(a2-6)Gal(b1-4)GlcNAc(b1-2)Man(a1-3)[Man(a1-6)]Man(b1-4)GlcNAc(b1-4)GlcNAc
# In short: as §1
# [32] = target: Neu5Ac(a2-6)Gal(b1-4)GlcNAc(b1-2)Man(a1-3)[Neu5Ac(a2-6)Gal(b1-4)GlcNAc(b1-2)Man(a1-6)]Man(b1-4)GlcNAc(b1-4)GlcNAc
# In short: as §1
# [33] = target: Neu5Ac(a2-6)Gal(b1-4)GlcNAc(b1-2)Man(a1-3)[Neu5Ac(a2-6)Gal(b1-4)GlcNAc(b1-2)Man(a1-6)]Man(b1-4)GlcNAc(b1-4)[Fuc(a1-6)]GlcNAc
# In short: as §1
# [34] = target: Neu5Ac(a2-6)Gal(b1-4)GlcNAc(b1-2)Man(a1-6)[Gal(b1-4)GlcNAc(b1-2)Man(a1-3)]Man(b1-4)GlcNAc(b1-4)GlcNAc
# In short: as §1
# [35] = target: Neu5Ac(a2-6)Gal(b1-4)GlcNAc(b1-3)[Neu5Ac(a2-6)Gal(b1-4)GlcNAc(b1-6)]GalNAc
# In short: as §1
# [36] = target: Neu5Gc(a2-6)Gal(b1-4)GlcNAc
# In short: as §1
binder,measurement,setting,value
"Calsepa (Calystegia sepium), P93114 (protein) MAVPMDTISGPWGNNGGNFWSFRPVNKINQIVISYGGGGNNPIALTFSSTKADGSKDTITVGGGGPDSITGTEMVNIGTDEYLTGISGTFGIYLDNNVLRSITFTTNLKAHGPYGQKVGTPFSSANVVGNEIVGFLGRSGYYVDAIGTYNRHK",glycan array binding signal (z-score),[1],-0.268
same,glycan array binding signal (z-score),[2],-0.257
same,glycan array binding signal (z-score),[3],-0.26
same,glycan array binding signal (z-score),[4],-0.249
same,glycan array binding signal (z-score),[5],-0.082
same,glycan array binding signal (z-score),[6],-0.253
same,glycan array binding signal (z-score),[7],-0.265
same,glycan array binding signal (z-score),Fuc(a1-4)GlcNAc,-0.244
same,glycan array binding signal (z-score),[8],-0.269
same,glycan array binding signal (z-score),[9],3.47
same,glycan array binding signal (z-score),[10],3.79
same,glycan array binding signal (z-score),[11],-0.253
same,glycan array binding signal (z-score),[12],4.21
same,glycan array binding signal (z-score),[13],-0.25
same,glycan array binding signal (z-score),[14],-0.252
same,glycan array binding signal (z-score),[15],-0.253
same,glycan array binding signal (z-score),[16],-0.248
same,glycan array binding signal (z-score),[17],5.25
same,glycan array binding signal (z-score),[18],-0.045
same,glycan array binding signal (z-score),[19],3.71
same,glycan array binding signal (z-score),[20],-0.251
same,glycan array binding signal (z-score),[21],-0.249
same,glycan array binding signal (z-score),Gal(b1-4)GlcNAc6P,-0.27
same,glycan array binding signal (z-score),Gal6S(b1-4)Glc6S,-0.237
same,glycan array binding signal (z-score),GlcA(b1-3)Gal,-0.244
same,glycan array binding signal (z-score),[22],5
same,glycan array binding signal (z-score),[23],5.82
same,glycan array binding signal (z-score),[24],-0.241
same,glycan array binding signal (z-score),GlcNAc3Prop(b1-4)GlcNAc,-0.246
same,glycan array binding signal (z-score),Man(a1-2)Man(a1-3)Man,-0.248
same,glycan array binding signal (z-score),[25],-0.251
same,glycan array binding signal (z-score),[26],-0.239
same,glycan array binding signal (z-score),[27],-0.255
same,glycan array binding signal (z-score),[28],-0.273
same,glycan array binding signal (z-score),[29],6.79
same,glycan array binding signal (z-score),[30],3.81
same,glycan array binding signal (z-score),[31],3.86
same,glycan array binding signal (z-score),[32],4.29
same,glycan array binding signal (z-score),[33],0.514
same,glycan array binding signal (z-score),[34],4.01
same,glycan array binding signal (z-score),[35],-0.274
same,glycan array binding signal (z-score),[36],-0.247
